Shown are actives, neighbours in structure and some others; about 3.8% of the full set was active somewhere.
ATXN viability – cell viability loss in ATXN counter-screen; 0.49% of 400,000 active; Potency, µM (doses to about 56.7 µM), usual class: cytotoxic; S2 cells (HEK-293 line with an ATXN2-luciferase reporter) viability, CellTiter-Fluor protease fluorescence, 24 h; also: nearly all actives have a fitted effect of over 40% in size
HepG2 tox – HepG2 cytotoxicity, counter-screen for TGF-b inhibitors; HepG2 CAGA-GFP viability, ATP luminescence, 18 h; Potency, µM (series often up to 46.1 µM), inactives show at the top dose activity change, negative = cytotoxicity, most hits filed as cytotoxic; 0.76% of 410,000 active
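CellTiter-Glo luminescence gave cytotoxicity after 18 hours at 37 degrees C. The cells were HepG2 CAGA-GFP in 1% FBS DMEM, stimulated with 500 pg/mL TGF-beta after compound addition. %Activity was normalised to no-cell wells (complete cell-killing) and DMSO (no toxicity), and curves were fitted and classified.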
HT1080 IDH1KD tx – toxicity to HT-1080 IDH1 knockdown cells (counter line) | HT-1080 IDH1 knockdown viability, ATP luminescence, 48 h | Potency, µM (highest dose often 46.1 µM), for the others: at the highest dose activity, negative = toxicity, actives largely listed as cytotoxic | 2% of 360,000 active;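 also: 0% = DMSO wells and -100% = cell-free medium wells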
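Cytotoxicity counter-line: IDH1KD HT-1080, 48 h, CellTiter-Glo. Curves classed by r2, magnitude and activity.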
TGFb inhibitor – TGF-b pathway inhibition; 1.2% of 410,000 active; HepG2 CAGA-GFP TGF-b/SMAD3 reporter, GFP fluorescence, 18 h; TGF-beta stimulated, 500 pg/mL final; Potency, µM (highest dose often 46.1 µM), inactives show at the highest dose activity, negative = inhibition, usual class: inhibitors; AID 588855; also: % is scaled to controls: 0 for no effect and ±100 for the full control effect; nearly all actives have a fitted effect of over 65% in size
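HEPG2 CAGA-GFP reporter cells (1000/well, DMEM with 1% FBS) received compounds, then recombinant TGF-beta at 500 pg/mL final for 18 hours at 37 degrees C. Per-cell GFP summed per well was normalised to unstimulated and stimulated DMSO controls before curve fitting.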
ATXN2 expr inh – ATXN2 expression inhibition. Potency, µM (titrated, usually from 57 µM), without a hit: top-dose activity change, negative = inhibition, actives largely listed as inhibitors. HEK-293 ATXN2-luciferase reporter, luminescence, 24 h. 0.72% of 360,000 active; also: % is scaled to controls: 0 for no effect and ±100 for the full control effect; nearly all actives have a fitted effect of over 55% in size
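qHTS (up to 57 uM final) was run with 24 h compound exposure of reporter cells at 37 °C. Each well was multiplexed: SteadyGlo luminescence measured ATXN2-luciferase expression after a fluorogenic Gly-Phe-AFC viability readout (25 uM final).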
HT1080-NT tox – kills 2HG-producing HT-1080-NT fibrosarcoma cells | HT-1080-NT fibrosarcoma viability, CellTiter-Glo ATP luminescence, 48 h | Potency, µM (top dose mostly 46.1 µM), inactives show at the top dose activity, negative = less viability, usual class: cytotoxic | 1.6% of 360,000 active | AID 686970;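 also: NT is the 2HG producing partner of a matched IDH1 knockdown line; 0% = DMSO-treated cells and -100% = media-only wells without cells; nearly all actives have a fitted effect of over 55% in size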
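Viability of the 2HG-overproducing fibrosarcoma line after 48 hours of compound exposure at 37 degrees C was determined by luminescence with CellTiter-Glo, and concentration-effect curves were then fitted and categorized.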
* = called active by the depositor; i = inactive; ? = inconclusive; nt = no result given; ! = not confirmed by another sample; [ ] = remark or other dose. Calls follow the shape of the dose curve; as a rule, active = well fitted curve in the direction sought with a large enough effect; inconclusive = small, poorly fitted or top-dose-only effect, or another doubt; inactive = no such curve, though single readings can be large; an effect the other way counts as inactive or inconclusive. Potency is read from the fitted curve at half-maximal effect.

SMILES	ATXN viability	HepG2 tox	HT1080 IDH1KD tx	TGFb inhibitor	ATXN2 expr inh	HT1080-NT tox
CC(=O)O[C@H]1C(=O)[C@@]2(C)C([C@H](OC(=O)c3ccccc3)[C@]3(O)C[C@H](OC(=O)[C@H](O)[C@@H](NC(=O)Cc4ccccc4)c4ccccc4)C(C)=C1C3(C)C)[C@]1(OC(C)=O)CO[C@@H]1C[C@@H]2O (stereo not given in full)	?	-19%	?	?	0%	0.52µM*
C[C@H]1CNC(=O)c2c(C(=O)Nc3ccc(CNC(=O)OC(C)(C)C)cc3)ncn21	?	-9%	-9%	-33%	?	-20%
CCOC(=O)[C@]12Cc3cc(C)ccc3[C@H]1N(CCC(=O)OC)C(=O)c1ccccc12	18µM*	nt	13µM*	nt	-29%	16µM*
CN1[C@H]2CC[C@@H]1[C@@H](C(=O)O)[C@@H](OC(=O)c1ccccc1)C2	i	nt	nt	nt	nt	nt
O=C(NC1C=CS(=O)(=O)C1)c1sc2ccccc2c1Cl (stereo not given)	i	-20%	11µM*	-2%	?	16µM*
Cc1ccc(-c2cc(-c3ccc(C)cc3)[n+](-c3ccc(C(=O)O)cc3)c(-c3ccc(C)cc3)c2)cc1	i	-13%	-9%	9%	0%	?
O=[N+]([O-])c1cc(C(F)(F)F)c(Cl)c([N+](=O)[O-])c1Nc1ncc(C(F)(F)F)cc1Cl	nt	2.5µM*	nt	1.8µM*	nt	nt
CCCCCn1c(NC(=O)c2ccco2)c(C(=O)OCC)c2nc3ccccc3nc21	i	16µM*	12µM*	20µM*	?	9.2µM*
c1ccc(CNc2c3c(nc4ccccc24)CCC3)cc1	?	-29%	?	?	18µM*	?
Clc1ccc(C(c2ccc(Cl)cc2)n2cc[n+](CC(OCc3ccc(Cl)cc3Cl)c3ccc(Cl)cc3Cl)c2)cc1 (stereo not given)	18µM*	13µM*	5.8µM*	18µM*	28µM*!	5.2µM*
O=C(O)CSCC(=O)N(Cc1ccccc1)c1nc(-c2ccccc2)c(-c2ccccc2)s1	i	-10%	-19%	?	-10%	-11%
C=C1[C@@H](C)[C@H]2[C@H](Cc3ccccc3)NC(=O)[C@]23OC(=O)/C=C/[C@H](O)CCC[C@@H](C)C/C=C/[C@H]3[C@@H]1O	i	-36%	0.73µM*	?	-10%	1.3µM*
CC1CCN(C(CC(=O)c2ccccc2)C(=O)c2ccccc2)CC1 (stereo not given)	i	22µM*	?	?	?	-12%
CCOP(=O)(OCC)C(NC(=O)Nc1ccc(Cl)c(Cl)c1)c1ccccc1 (stereo not given)	i	1%	?	-17%	-12%	?
CCc1c(C(=O)C(N)=O)c2c(OCC(=O)O)cccc2n1Cc1ccccc1	nt	nt	nt	nt	-2%	nt
CCOc1cc2c(cc1OCC)-n1cccc1C(c1ccc(F)cc1)NC2 (stereo not given)	i	-35%	-8%	?	-25%	-16%
Cc1cc(N2CCN(S(=O)(=O)c3ccc(Cl)cc3)CC2)c2ccccc2n1	?	10µM*	?	14µM*	?	?
CCOC(=O)c1c(-n2c(C)cc(/C=C3\C(=O)NC(=O)N(C)C3=O)c2C)sc2c1CCCC2	i	-14%	3%	-10%	-23%	14%
CC[C@H](C)[C@@H](C(=O)N1CCCC1c1nccs1)N(C)C(=O)[C@H](CC(C)C)N(C)C(=O)[C@H](Cc1ccc(OC)cc1)N(C)C(=O)/C=C(\C)OC (stereo not given in full)	?	-22%	-6%	?	-31%	-4%
COc1cc([N+](=O)[O-])c2ncccc2c1[N+](=O)[O-]	?	-69%	7.3µM*	1%	?	15µM*
CCOC(=O)[C@]12Cc3cc(OC)ccc3[C@H]1N(CC(=O)OC)C(=O)c1cc(OC)ccc12	13µM*	nt	?	nt	20µM*	?
CCCCCCCSc1cc(OC)c(CCN(C)C)cc1OC	nt	-121%	-23%	?	22µM*	-10%
CCCCCCCCn1sccc1=O	nt	-97%	8.2µM*	5.6µM*	25µM*	6.5µM*
Cc1cc(C)n(-c2nc(SCCN(C)C)c3c4c(sc3n2)CCCC4)n1	?	-109%	?	?	?	7.9µM*
C[C@H](CO)N1C[C@H](C)[C@H](CN(C)S(=O)(=O)c2ccc(Cl)cc2)OCc2ccccc2-c2c(n(C)c3ccccc23)C1=O	?	-19%	?	?	?	?
SMILES	ATXN viability	HepG2 tox	HT1080 IDH1KD tx	TGFb inhibitor	ATXN2 expr inh	HT1080-NT tox
CCCN(CCC)C(=O)Cc1c(-c2ccc(Cl)cc2)nc2ccc(Cl)cn12	?	nt	nt	nt	-1%	nt
Oc1ccc(Cl)cc1Sc1cc(Cl)ccc1O	?	-124%	21µM*	8.9µM*	?	21µM*
Cc1cccc(N2C(=O)NC(=O)/C(=C\C=C\c3ccco3)C2=O)c1	?	-38%	?	8.9µM*	?	?
CN(C)C(=O)Oc1c(Cl)cc(Cl)c2cccnc12	i	4%	6%	1%	5%	-1%
CCOc1ccc(NS(=O)(=O)c2ccc(Cl)c(N=Nc3c(O)[nH]c(=S)[nH]c3=O)c2)cc1Br	nt	-48%	4%	?	nt	1%
Oc1c(Br)c(Br)c(Br)c(Br)c1Br	i	-32%	?	?	?	26µM*
Cc1ccc(NC(=O)c2cc(S(=O)(=O)N3CCOCC3)c(Cl)cc2Cl)cc1	?	-29%	nt	?	?	nt
COc1ccc2c(c1O)-c1c(OC)c(OC)cc3c1[C@H](C2)N(C)CC3	i	-16%	17%	-8%	-1%	?
Nc1c2c(nc3sc4c(c13)CCCC4)CCCC2	?	-24%	?	?	?	?
CC(C)CNC(=O)c1c(N)n(Cc2ccc3c(c2)OCO3)c2nc3ccccc3nc12	i	-94%	16µM*	16µM*	?	21µM*
O=C(Nc1ccc(Cl)c(Cl)c1)c1ccco1	?	-1%	-22%	-22%	53%	-5%
CC(N)C(=O)NC1C2C(=C(O)CC(O)C2O)C(=O)OC1(C)C(Cl)Cl (stereo not given)	?	-4%	0.92µM*	?	1.5µM*	?
COc1ccc(Cn2c(N)c(C(=O)NCc3ccco3)c3nc4ccccc4nc32)cc1OC	i	-51%	?	16µM*	?	?
COc1ccc(C(=O)NCCn2cc(SCc3ccc(C(F)(F)F)cc3)c3ccccc32)cc1OC	i	-16%	nt	7.1µM*	-24%	nt
COc1ccc(/C=N\NC(=O)c2cccc(F)c2)cc1COc1ccccc1	?	46%	0.58µM*	?	5%	1.2µM*
O=Cc1cn(Cc2ccc(Br)cc2)c2ccccc12	?	-46%	-12%	1µM*	?	-15%

High-throughput results from PubChem BioAssay.
